Screens as filed in PubChem BioAssay.
This is a sample that favours compounds with a hit; in the whole collection about 8% have one here.
FMDV inh: blocks foot and mouth disease virus | AID 1159524 | FMDV antiviral cell-based qHTS | actives 1.2% (n = 410,000) | Potency, µM (series often up to 57.9 µM), without a hit: at the top dose activity change, negative = inhibition, hits mostly inhibitors; calls by dose curve; tested in HEK293T cells; also: read-out not given here; potency is read from the fitted curve at half-maximal effect; % is scaled to controls: 0 for no effect and ±100 for the full control effect; nearly all actives have a fitted effect of over 45% in size
SARS PLP yeast: SARS-CoV PLP inhibition in yeast; S. cerevisiae expressing SARS-CoV PLpro, growth rescue; Potency, µM (top dose mostly 32.9 µM), for the others: at the highest dose activity, positive = growth rescue, hits mostly activators; actives 0.19% (n = 330,000); AID 485353; calls by dose curve; also: potency is read from the fitted curve at half-maximal effect; 0% is about no effect; nearly all actives have a fitted effect of over 55% in size
Marburg entry inh: Marburg virus entry inhibition; Marburg virus pseudotyped entry inhibition, cell reporter; Potency, µM (series often up to 37.8 µM), inactives show at the top dose activity change, negative = inhibition, usual class: inhibitors; actives 1.8% (n = 300,000); AID 540276; calls by dose curve; tested in HEK293 cells; also: potency is read from the fitted curve at half-maximal effect; % is scaled to controls: 0 for no effect and ±100 for the full control effect
HCMV antiviral: blocks human cytomegalovirus replication | HFF cells, HCMV-luciferase reporter, 72 h; hits give low values | activity change, negative = inhibition, % at 57.5 µM | actives 4.5% (n = 410,000) | AID 1259415; in the data active = activity change below about -60%; inconclusive = no clear call, values can overlap the other calls; inactive = above about -39%; also: % is scaled to controls: 0 for no effect and ±100 for the full control effect
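Inhibition of viral replication was scored as loss of reporter luminescence in HFFs infected with HCMV-luciferase (MOI 1 PFU/cell) for 72 h; compounds tested at 2 doses, normalized to buffer and Salinomycin controls.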
LASV entry inh: inhibitors of Lassa virus binding or cell entry. Lassa virus pseudotype entry inhibition, cell reporter. Potency, µM (titrated, usually from 37.9 µM), for the others: at the highest dose activity change, negative = inhibition, hits mostly inhibitors. actives 1.2% (n = 300,000). AID 540256; calls by dose curve; tested in HEK293 cells; also: potency is read from the fitted curve at half-maximal effect; % is scaled to controls: 0 for no effect and ±100 for the full control effect; nearly all actives have a fitted effect of over 50% in size
HCV inh: inhibitors of hepatitis C virus infection; Huh7.5.1 HCVcc-Cre infection, luciferase reporter, 44 h; Potency, µM (titrated, usually from 41.8 µM), inactives show at the top dose activity change, negative = inhibition, actives largely listed as inhibitors; actives 3.4% (n = 340,000); active = well fitted inhibition curve with a large enough effect; inconclusive = small, poorly fitted or top-dose-only effect, or another doubt; inactive = no such curve, though single readings can be large or run the other way; also: potency is read from the fitted curve at half-maximal effect; % is scaled to controls: 0 for no effect and ±100 for the full control effect
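Infectious HCV cell culture screen: compound-treated cells (1,000/well, pre-plated 4 h) are infected with HCVcc-Cre at roughly 0.5 moi and grown 44 h. Infection is quantified by luciferase signal after 15 min substrate incubation at room temperature.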
Starred values were filed as active, the others as inactive; ? = inconclusive; · = not tested or not shown; ! = repeats disagree; [ ] = dose if it differs, or a comment.

SMILES	FMDV inh	SARS PLP yeast	Marburg entry inh	HCMV antiviral	LASV entry inh	HCV inh
COc1ccc(CCN(C)C(=O)Cc2ccc(-c3ccccc3)cc2)cc1OC	?	-3.8%	?	-76.0*	?	2.51µM*
CC1=C(N2CC2)C(=O)C(CO)=C(N2CC2)C1=O	0.0%	·	?	-96.9*	0.112µM*	?
COc1ccc(OCC(=O)N2CCN(c3nnc(-c4ccccc4)c4ccccc34)CC2)cc1	?	-5.5%	?	15.1	?	17.8µM*
Cc1ccc(Cn2cc(CCC(=O)NC3CCC(C)CC3)c3ccccc32)cc1 (stereo not given)	2.2%	·	·	-34.0	?	·
COc1ccc(Nc2nc3c(S(=O)(=O)c4ccc(Br)cc4)nnn3c3ccsc23)c(OC)c1	-18.0%	·	·	-17.0	-1.5%[46.1 µM]	·
COc1cc2cnc(-c3ccsc3)cc2cc1OC	4.9%	-17.9%	·	43.6	·	?
COc1ccc(N2CCN(c3ncnc4c3[nH]c3ccccc34)CC2)cc1	3.98µM*	·	?	-91.7*	?	5.62µM*
COc1ccc(-c2cn(CCc3c[nH]c4ccccc34)nn2)cc1	2.9%	2.9%	·	?	·	?
N#C[C@H](c1ccccc1)C1CCN(C(=O)c2ccco2)CC1	·	·	·	-8.8	·	·
Cc1ccc(NC(=O)CSc2nn(-c3ccccc3)c(=S)s2)cc1S(=O)(=O)N(C)C	?	0.3%	7.31µM*	-77.6*	?	?
COCCN(C(=O)COC(=O)c1c(-c2ccccc2)noc1C)c1c(N)n(Cc2ccccc2)c(=O)[nH]c1=O	8.9%	-0.8%	9.9%[46.1 µM]	16.1	-13.8%[46.1 µM]	?
CCN(CC)c1ccc(C(=O)Nc2ccc3nc(N(CC)CC)cc(C)c3c2)cc1	-26.7%	·	11.2µM*	-67.2*	?	·
COc1ccccc1NC(=S)N1CCC(c2nc3cc(C)c(C)cc3[nH]2)CC1	·	0.5%	3.8%	4.0	16.2%	8.9%
CCCCCC1=CC2=C(C(=O)OC)C(c3ccccc3)NC(=O)N2CC1 (stereo not given)	·	·	1.3%[14.2 µM]	·	·	·
O=S(=O)(NCc1ccccc1)c1ccc(S(=O)(=O)NCC2CCCO2)cc1 (stereo not given)	45.0%	0.1%	17.7%[46.1 µM]	3.7	-17.6%	4.2%
CCOc1c(Br)cc(C(N)=O)cc1OCc1ccccc1	20.8%	1.9%	?	-9.6	11.6µM*	?
CCC(=O)OCc1cnc(C)c2oc(=O)c(C(=O)Nc3ccccc3C(F)(F)F)cc12	-15.6%	·	·	-3.9	24.3%[46.1 µM]	·
C/C(=N\NC(=O)c1nnn(-c2nonc2N)c1-c1ccccc1)c1ccccc1O	28.8%	-0.2%	?	-89.2*	?	6.31µM*
Cc1oc(-c2ccccc2F)nc1CS(=O)(=O)CC(=O)N1CCN(c2cccc(C(F)(F)F)c2)CC1	35.5µM*	·	?	-23.8	25.3%[46.1 µM]	·
O=C(Cc1c(F)cccc1Cl)N/N=C/c1cccs1	45.6%	7.0%	19.4%[46.1 µM]	-74.8*	4.5%[46.1 µM]	5.4%[8.37 µM]
Cc1[nH]c2ccccc2c1SCc1n[nH]c(=S)n1C	-21.6%	1.5%	·	-77.7*	·	-23.0%
COc1ccccc1C(=O)N/N=C/c1ccc2c(c1)OCO2	48.9%	-4.9%	?	90.5	?	3.2%
CCN1CCN(c2cc(C)c3cc(NC(=O)c4cccc(OC)c4)ccc3n2)CC1	27.7%	0.8%	·	?	·	?
O=C1c2cc(F)ccc2-n2c1nc1ccccc1c2=O	?	-2.5%	?	-82.7*	?	2.51µM*
CCCN1CCN(CCNC(=O)Nc2cc(Cl)c(OC)cc2OC)CC1	-22.4%	·	-28.8%[46.1 µM]	-9.3	-2.2%[46.1 µM]	·
SMILES	FMDV inh	SARS PLP yeast	Marburg entry inh	HCMV antiviral	LASV entry inh	HCV inh
COc1ccc(N(CC(=O)Nc2ccc(Cl)cc2C)S(=O)(=O)c2ccccc2)c(OC)c1	-10.4%	·	?	-71.3*	?	·
CCN1CCN(c2cc(C)c3cc(NC(=O)c4cncc(Br)c4)ccc3n2)CC1	-25.3%	3.5%	?	?	-25.4%	5.62µM*
O=C(/C=C\Nc1ccc2c(c1)OCO2)c1ccccn1	2µM*	-16.9%	?	-80.9*	0.447µM*	14.5%
COc1ccc(CCNC(=O)Cc2c(C)c3cc4c(C(C)(C)C)coc4c(C)c3oc2=O)cc1	-3.2%	·	-1.1%[46.1 µM]	24.1	?	·
CCOC(=O)c1ccc(CN2C(=O)C(n3cccc3)c3ccccc32)o1 (stereo not given)	·	·	·	11.2	·	·
COC(=O)/C(=C\c1cc(OC)c(OC)c(OC)c1)c1nc2ccccc2[nH]1	15.8µM*	5.3%	-16.1%[46.1 µM]	-98.2*	?	?
COc1ccc(CNC(=O)c2ccc(CNS(=O)(=O)c3ccc(F)cc3)cc2)cc1	-9.2%	·	·	31.9	28.5%[46.1 µM]	·
COc1cc(OC)c(NS(=O)(=O)c2ccc3c(c2)CCCN3C(C)=O)cc1Cl	24.0%	·	·	-34.1	1.5%[46.1 µM]	·
CCN(CC)CCOC(=O)C1(C2CCCCC2)CCCCC1	0.0%	3.7%	12.6µM*	-4.7	?	1.4%[8.37 µM]
CC(=O)c1cccc(NC(=O)NC2CCCc3ccccc32)c1 (stereo not given)	12.2%	-2.0%	·	-69.8*	·	?
CNc1nc2cnc(Nc3ccc(F)c(Cl)c3)cc2n1-c1cc(OC)c(OC)c(OC)c1	·	·	·	75.6	·	·
Cc1ccc(-n2ncc3c2CCCC3NC(=O)c2ocnc2C)cc1C (stereo not given)	?	·	?	-89.5*	?	?
COc1ccc(Cl)cc1NC(=O)c1cc2ccc3ccc(C)[nH]c3c2n1	2.3%	·	·	?	2.1%[46.1 µM]	·
COc1ccc(-c2nc3cc(F)ccc3cc2CN(C(=O)c2ccc3c(c2)OCO3)C2CC2)cc1	-9.4%	·	·	·	·	·
Cc1nc(NCc2ccccn2)c2c3c(sc2n1)CCCC3	?	0.1%	?	-17.4	-0.8%[46.1 µM]	22.4µM*
CCN(CC)CCCNC(=O)c1nn2c(C(F)(F)F)cc(-c3ccccc3)nc2c1Cl	-16.2%	17.2%	·	0.4	·	3.98µM*
